Laboratory results published in PubChem BioAssay AID1159580 (chemical genetic matrix, 2015).
“And” between values parts separate entries of the source, which are not always exact repeats. Identical values can stand only once. The whole screen tested about 5,500 compounds, of which about 2,000 (36%) were called active. Inconclusive results (about 18%) are left out. No stated cut-off is given here; in the data, active means normalized growth mostly below about 0.91 (no sharp cut-off); inconclusive means no clear call, values can overlap the other calls; inactive means mostly above about 0.92. This is one part of the list.

Test: chemical genetic growth profiling, strain panel (AID 1159580);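 further: tested at 20 µM; growth read once vehicle control cultures reached saturation at 30 °C; 1 = growth at the plate median or of vehicle wells; lower values mean less growth of the strain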
Conditions: S. cerevisiae deletion strains, growth OD

Measured: normalized growth

O=c1c(O)c(-c2ccc(O)cc2O)oc2cc(O)cc(O)c12
inactive: locus YKL009W, strain mrt4, active compounds read low 1.01 | locus YKL068W, active compounds read low 1.01 | locus YKL085W, strain MDH1 (second series), active compounds read low 0.999 | locus YKL085W, strain MDH1, active compounds read low 0.999 | locus YKL160W, strain elf1, active compounds read low 0.989 | locus YKL190W, strain CNB1, active compounds read low 1 | locus YKR001C, strain vps1, active compounds read low 1.01 | locus YKR026C, strain gcn3, active compounds read low 0.975 | locus YKR091W, strain srl3, active compounds read low 0.996 | locus YLL001W, strain dnm1, active compounds read low 0.983 | locus YLL026W, active compounds read low 1 | locus YLL041C, strain sdh2, active compounds read low 0.999 | locus YLR027C, strain aat2, active compounds read low 1.01 | locus YLR039C, strain RIC1, active compounds read low 1.04 | locus YLR058C, strain SHM2, active compounds read low 0.984 | locus YLR102C, strain apc9, active compounds read low 1.01 | locus YLR113W, strain HOG1, active compounds read low 1 | locus YLR221C, strain rsa3, active compounds read low 0.963 | locus YLR258W, strain gsy2, active compounds read low 0.985 | locus YLR262C, strain YPT6 (second series), active compounds read low 0.966 | locus YLR262C, strain YPT6, active compounds read low 1.06 | locus YLR268W, strain sec22, active compounds read low 1.03 | locus YLR320W, strain mms22, active compounds read low 0.959 | locus YLR330W, strain CHS5, active compounds read low 1.01 | locus YLR342W, strain FKS1 (second series), active compounds read low 0.965 | locus YLR342W, strain FKS1, active compounds read low 0.974 | locus YLR357W, strain rsc2, active compounds read low 0.924 | locus YLR370C, strain arc18, active compounds read low 0.988 | locus YLR371W, strain rom2, active compounds read low 0.995 | locus YLR384C, strain iki3, active compounds read low 1 | locus YLR418C, strain cdc73, active compounds read low 1.05 | locus YML016C, strain PPZ1, active compounds read low 0.972 | locus YML032C, strain rad52, active compounds read low 1 | locus YML120C, strain ndi1, active compounds read low 0.994 | locus YML124C, strain tub3, active compounds read low 1.02 | locus YMR058W, strain fet3, active compounds read low 0.932 | locus YMR078C, strain ctf18, active compounds read low 1.03 | locus YMR125W, strain sto1, active compounds read low 1 | locus YMR129W, active compounds read low 1.01 | locus YMR205C, strain PFK2, active compounds read low 0.98 | locus YMR223W, strain ubp8, active compounds read low 0.986 | locus YMR231W, strain pep5, active compounds read low 0.991 | locus YMR263W, strain SAP30, active compounds read low 0.996 and 1.01 | locus YMR307W, strain GAS1, active compounds read low 0.942 | locus YNL067W, strain RPL9B, active compounds read low 1 | locus YNL071W, strain lat1, active compounds read low 1 | locus YNL128W, strain TEP1, active compounds read low 1 | locus YNL175C, strain NOP13, active compounds read low 1.01 | locus YNL183C, strain NPR1, active compounds read low 0.961 | locus YNL197C, strain WHI3, active compounds read low 1.01 | locus YNL209W, strain ssb2, active compounds read low 0.991 | locus YNL224C, strain SQS1, active compounds read low 1.03 | locus YNL233W, strain BNI4, active compounds read low 0.988 | locus YNL248C, strain rpa49, active compounds read low 0.976 | locus YNL250W, strain rad50, active compounds read low 1.01 | locus YNL271C, strain bni1, active compounds read low 0.993 | locus YNL298W, strain CLA4, active compounds read low 1 | locus YNL307C, strain MCK1, active compounds read low 1.02 | locus YNL322C, strain KRE1 (second series), active compounds read low 0.987 | locus YNL322C, strain KRE1, active compounds read low 1 | locus YNR049C, strain mso1, active compounds read low 1 | locus YNR052C, strain pop2, active compounds read low 0.992 | locus YOL006C, strain TOP1, active compounds read low 1.01 | locus YOL012C, strain htz1 0.825 | locus YOL147C, strain pex11, active compounds read low 1.02 | locus YOR001W, strain rrp6, active compounds read low 0.996 | locus YOR061W, strain CKA2, active compounds read low 0.97 | locus YOR069W, strain VPS5, active compounds read low 0.992 | locus YOR070C, strain gyp1, active compounds read low 0.989 | locus YOR080W, strain dia2, active compounds read low 0.994 | locus YOR083W, strain WHI5 (second series), active compounds read low 1.01 | locus YOR083W, strain WHI5, active compounds read low 0.974 | locus YOR106W, strain vam3, active compounds read low 0.931 | locus YOR136W, strain idh2, active compounds read low 1.02 | locus YOR144C, strain elg1, active compounds read low 1.02 | locus YOR184W, strain ser1, active compounds read low 1.01 | locus YOR231W, strain MKK1, active compounds read low 0.988 | locus YOR265W, strain rbl2, active compounds read low 0.991 | locus YOR270C, strain vph1, active compounds read low 0.872 | locus YOR290C, strain snf2, active compounds read low 0.976 | locus YOR316C, strain cot1, active compounds read low 1.01 | locus YPL051W, strain arl3, active compounds read low 0.952 | locus YPL055C, strain LGE1, active compounds read low 1 | locus YPL078C, strain atp4, active compounds read low 0.994 | locus YPL106C, strain sse1, active compounds read low 0.916 | locus YPL240C, strain hsp82, active compounds read low 0.997 | locus YPL241C, strain CIN2, active compounds read low 1 | locus YPL256C, strain CLN2, active compounds read low 0.974 | locus YPR119W, strain clb2, active compounds read low 1.02 | locus YPR141C, strain kar3, active compounds read low 1.01 | locus YPR163C, strain tif3, active compounds read low 1.02 | locus YPR167C, strain met16, active compounds read low 0.995 | strain wtn01, active compounds read low 1.02
